Source: the supplement of paper PMC12350171
Structures can show the parent of a compound that is named as a salt.

test system: S. enterica typhimurium WT; assay: growth AUC normalised to DMSO control (median) (fraction of control); higher = less growth inhibition, active = hit call of the paper; settings: 20 µM;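 active = normalised median growth AUC below 0.1 of DMSO control; inactive = AUC 0.1 or higher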
In short: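 Strains were passaged twice overnight without oxygen, then grown in mGAM in 96-well plates with each approved-drug library compound at 20 μM and 1% DMSO, starting at OD578 0.01. OD578 was read hourly for 24 h inside an anaerobic incubator. Curves were truncated at entry into stationary phase, and the trapezoidal-rule area under the curve was normalised to same-plate vehicle wells. The value is the median across three biological replicates.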
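Also: active when median AUC fell below 0.1.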

| SMILES | growth AUC normalised to DMSO control |
| --- | --- |
| Cc1cc(/C=C/c2ccc3cc(N(C)C)ccc3[n+]2C)c(C)n1-c1ccccc1 [Pyrvinium pamoate] | 1.02 (inactive) |
| CCOc1ccc2nc(S(N)(=O)=O)sc2c1 [Ethoxzolamide] | 0.997 (inactive) |
| Cc1cc(C#N)cc(C)c1Oc1nc(Nc2ccc(C#N)cc2)nc(N)c1Br [Etravirine] | 1.01 (inactive) |
| O=C1C(=O)c2ccccc2C(O)=C1C1CCC(c2ccc(Cl)cc2)CC1 (configuration not stated) [Atovaquone] | 0.992 (inactive) |
| CC(C)OC(=O)C(C)(C)Oc1ccc(C(=O)c2ccc(Cl)cc2)cc1 [Fenofibrate] | 1 (inactive) |
| NNc1nncc2ccccc12 [Hydralazine hydrochloride] | 0.996 (inactive) |
| CC(C)(CO)[C@@H](O)C(=O)NCCC(=O)NCCSSCCNC(=O)CCNC(=O)[C@H](O)C(C)(C)CO [D-Pantethine] | 1 (inactive) |
| O=C1[C@@H]2[C@H]3CC[C@H](C3)[C@@H]2C(=O)N1CCCCN1CCN(c2ncccn2)CC1 [Tandospirone] | 1.01 (inactive) |
| C[N+](C)(C)C[C@H](O)CC(=O)[O-] [Levocarnitine] | 0.998 (inactive) |
| O=C(O)c1cc(/N=N/c2ccc(S(=O)(=O)Nc3ccccn3)cc2)ccc1O [Sulfasalazine] | 1.01 (inactive) |
| COC1=CC(=O)C[C@@H](C)[C@]12Oc1c(Cl)c(OC)cc(OC)c1C2=O [Griseofulvin] | 1 (inactive) |
| Cn1c(=O)c2nc[nH]c2n(C)c1=O [Theophylline monohydrate] | 1.01 (inactive) |
